Screening results as filed in PubChem BioAssay.
Hits are enriched below; roughly 18% of the tested compounds scored in any of these assays.
VP16 counter = inhibits Gal4-VP16 luciferase reporter, ROR gamma counter-screen | Drosophila S2 Gal4-VP16 UAS-luciferase, luminescence, 20 h | Potency, µM (doses to about 53.6 µM), hits mostly inhibitors | actives 3.5% (n = 310,000) | AID 2546;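 also: Gal4-VP16 expression switched on by copper sulfate through the metallothionein promoter; nearly all actives have a fitted effect of over 50% in size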
RORgamma inh = inhibitors of mouse ROR gamma transcriptional activity. P51450. Drosophila S2 Gal4-RORgamma UAS-luciferase reporter, 20 h. actives 5.4% (n = 310,000). Potency, µM (titrated, usually from 53.6 µM), hits mostly inhibitors; also: nearly all actives have a fitted effect of over 60% in size
Target sequence (P51450 whole entry, looked up, the tested form may be a part): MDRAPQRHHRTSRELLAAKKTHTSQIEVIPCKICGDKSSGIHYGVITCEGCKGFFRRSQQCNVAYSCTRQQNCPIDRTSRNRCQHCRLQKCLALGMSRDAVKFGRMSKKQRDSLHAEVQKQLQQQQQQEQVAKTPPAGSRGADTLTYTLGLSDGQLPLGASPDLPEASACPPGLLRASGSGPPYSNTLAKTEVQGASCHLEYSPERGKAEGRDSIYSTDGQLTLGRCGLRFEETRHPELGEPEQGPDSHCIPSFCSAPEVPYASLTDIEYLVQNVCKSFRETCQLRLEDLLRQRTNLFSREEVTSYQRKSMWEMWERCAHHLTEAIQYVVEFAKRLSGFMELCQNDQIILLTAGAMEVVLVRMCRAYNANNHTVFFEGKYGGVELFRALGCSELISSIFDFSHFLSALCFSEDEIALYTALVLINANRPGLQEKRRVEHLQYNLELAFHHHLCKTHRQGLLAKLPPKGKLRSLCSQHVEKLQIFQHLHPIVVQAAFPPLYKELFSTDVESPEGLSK
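Luciferase reporter read in Schneider cells carrying Gal4-RORγ (mouse) and UAS-Photinus luciferase; cells given compound 1 h before 700 uM copper sulfate induction, then incubated 20 h at ambient temperature.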
IL1B secr inh = blocks inflammasome-driven IL-1 beta release; THP-1 LPS/ATP IL-1B secretion, AlphaLISA, 16 h; stronger effect = lower value; activity change, % at 57.5 µM; actives 4.7% (n = 360,000); in the data active = activity change below about -50%; inconclusive = mostly about -30% to -49%
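Secreted IL-1B measured by AlphaLISA bead assay after 16 h compound exposure of THP-1 cells; compounds (final up to 57.5 uM) added 1 h before LPS (250 ng/mL) and ATP (1.25 mM) stimulation; lower signal means less secretion.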
DT40 TDP1 no CPT = qHTS for Inhibitors of human tyrosyl-DNA phosphodiesterase 1 (TDP1): qHTS in cells in absence of CPT; DT40 Tdp1-/- hTDP1 cells, no CPT, ATP luminescence, 48 h; actives 15% (n = 420,000); AID 686978, 2013; Potency, µM (highest dose often 46.2 µM), hits mostly inhibitors; also: nearly all actives have a fitted effect of over 55% in size
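A cellular qHTS used chicken DT40 cells lacking endogenous Tdp1 but carrying stably transfected human TDP1. Compounds were applied without camptothecin, and cell growth kinetics were judged by ATP-dependent luminescence after ≥48 hr.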
LDHA block = blocks human lactate dehydrogenase A | P00338 | purified LDHA, NADH/diaphorase-resazurin fluorescence; stronger effect = lower value | activity change, % (values are at about 110 or 230 µM) | actives 0.15% (n = 480,000); in the data active = activity change below about -30%; inconclusive = mostly about -25% to -30%
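Resorufin fluorescence (ex540/em590), read at 0 and 20 min after diaphorase/resazurin addition, reports the NADH left after a 5 min room-temperature reaction of 2 nM human LDH5 with 0.06 mM NADH and 0.2 mM pyruvate.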
TDP1 cell CPT = DT40-hTDP1 cell growth loss with CPT; chicken DT40 Tdp1-/-;hTDP1 cells + 20 nM CPT, ATP luminescence, 48 h; Potency, µM (series often up to 46.2 µM), usual class: inhibitors; actives 12% (n = 420,000); also: nearly all actives have a fitted effect of over 55% in size
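Cell growth measured by CellTiter-Glo luminescence after a minimum 48 h, 37 C compound exposure with 20 nM CPT in Tdp1-knockout DT40 cells stably expressing hTDP1, seeded 400/well; qHTS titration format.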
Hits are given with their value; 0 = inactive; ? = inconclusive; - = no result given; [ ] = dose if it differs, or a comment. Unless noted, calls follow the shape of the dose curve; as a rule, active = well fitted curve in the direction sought with a large enough effect; inconclusive = small, poorly fitted or top-dose-only effect, or another doubt; inactive = no such curve, though single readings can be large; an effect the other way counts as inactive or inconclusive.

SMILES	VP16 counter	RORgamma inh	IL1B secr inh	DT40 TDP1 no CPT	LDHA block	TDP1 cell CPT
O=C(/C=C/c1ccc(-c2ccc(Cl)c(Cl)c2)o1)c1ccc(F)cc1	-	-	-	-	0	-
CCCC1CCC(c2ccc(OC(=O)c3cccnc3)cc2)CC1 (configuration not stated)	-	-	-	-	0	-
CSc1ccc(CN(C)Cc2nc3cc(C(F)(F)F)ccc3c(=O)[nH]2)cc1	?	12.6µM	0	?	0	?
COc1cc(-c2nc3ccc(C)cn3c2Nc2ccc3c(c2)OCO3)cc(OC)c1O	-	-	-	-	0	-
CNC(=O)c1ccc2c(c1)N=C(C)c1cc(C)ccc1S2	-	-	-	4.6µM	0	3.7µM
Cc1ccc(S(=O)(=O)n2ccc3c(OCCOCCNCc4ccc(F)cc4)cccc32)cc1	?	0	-88	18µM	0	?
COc1ccccc1CNC(=O)CCC1N=C2c3ccccc3N=C(SCC(=O)Nc3ccc(N(C)C)cc3)N2C1=O (configuration not stated)	-	-	-	21µM	0	?
CN(C)CCNc1c([N+](=O)[O-])cnc2ccc(Br)cc12	-	-	-	-	0	-
O=C1C=C(c2cccc(Br)c2)C[C@@H](c2ccc(Cl)cc2)C1	-	-	0	?	0	16µM
Oc1ccc(C[C@H]2CNC(=S)N2C[C@H]2CCCN2C[C@H](Cc2ccccc2)N2C[C@H](Cc3ccccc3)N(CC3CCCCC3)C2=S)cc1	-	-	0	13µM	0	?
COc1ccc(C(CNC(=O)c2cccc(S(=O)(=O)N(C)c3ccccc3)c2)N2CCCC2)cc1 (configuration not stated)	-	-	0	4.1µM	0	?
CCNC(=O)c1cc2c(c(-c3cccc(-c4cc5ccccc5o4)c3)n1)[C@H](CCO)N(C(=O)NC(C)C)C2	-	-	0	9.2µM	0	21µM
N#Cc1cccc(NC(=O)c2cc(C3CCCCN3C(=O)c3ccccc3)on2)c1 (configuration not stated)	-	-	0	10µM	0	18µM
O=C(CSc1nc2cc([N+](=O)[O-])ccc2o1)NCCCc1ccccc1	-	-	-	-	0	-
Cn1c(CSc2nc3ccccc3s2)nnc1SCC(=O)NCc1ccccn1	0	0	0	0	0	0
CCC(=O)N1CCN(c2oc(/C=C/c3ccc(Cl)cc3)nc2C#N)CC1	-	-	-	-	0	-
Cc1ccc2occ(/C=N/NC(=O)c3ccccc3Br)c(=O)c2c1	0	0	0	0	0	?
COc1ccc(Cn2c(=O)[nH]c3cc(C(=O)N4CCN(c5ccccc5OC)CC4)ccc3c2=O)cc1	0	0	0	23µM	0	?
Cc1cccc(OCc2nc(CC(=O)Nc3ccc(C)c(C)c3)cs2)c1	-	-	-	18µM	0	?
O=C(Cc1ccccc1Nc1c(Cl)cccc1Cl)OCO/N=[N+](\[O-])N1CCCC1	17.8µM	?	-	-	-	-
CCOc1cc(C)c(S(=O)(=O)NCCCn2ccnc2)cc1C	0	0[1.91 µM]	0	?	0	?
CC(NC(=O)c1c(O)c2ccccc2n(C)c1=O)c1ccccc1 (configuration not stated)	?	0	0	18µM	0	23µM
CCOC(=O)CNC(=O)CN1CCCN(S(=O)(=O)c2ccc(Br)s2)CC1	0	0	0	?	0	0
Cc1cc(C)cc(OCCCn2c(CCNC(=O)C3CCCCC3)nc3ccccc32)c1	-	-	-	15µM	0	12µM
